Compound activity as filed in PubChem.
Hits are enriched below; roughly 0.89% of the tested compounds scored in any of these assays.
MKP-1 inh – blocks human MKP-1 phosphatase activity; P28562; recombinant MKP-1, OMFP hydrolysis fluorescence; inhibition, %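 (compounds tested at a single concentration somewhere between 10 and 100 µM)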; 65,000 compounds, 0.15% hits; AID 374;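 active = inhibition above about 50%, limit read from the data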;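 also: 0% = DMSO max control wells and 100% = wells with enzyme stopped by NaOH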
Htt clearance – compounds clearing mutant huntingtin protein; HeLa Exon1htt(103Q)mCFP, aggregate imaging; zero = plate's median compound well; inhibition, % at 1.5 µM; 47,000 compounds, 0.42% hits; AID 853;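 active = inhibition of aggregate fluorescence above about 70%, also judged a hit by eye on the cell image, limit read from the data, passing the limit was not always enough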;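 also: cells exposed to compound for three days before fixation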
Hsp90 block – displaces geldanamycin probe from tumor Hsp90. NCI-N417 lysate Hsp90, Cy3B-geldanamycin FP displacement. 64,000 compounds, 0.35% hits. inhibition, % at 30 µM;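 active = inhibition above 50%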;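 also: 0% = tracer plus lysate wells and 100% = tracer alone without lysate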
WNV NS2B-NS3 inh – inhibitors of West Nile virus NS2B-NS3 protease. 65,000 compounds, 0.18% hits. z-score (test concentration not listed). AID 577. WNV NS2B-NS3 protease, fluorogenic substrate Ex360/Em465; stronger effect = lower value. P06935; in the data active = z-score below about -3
Target sequence (P06935 1371-1501 limits assumed): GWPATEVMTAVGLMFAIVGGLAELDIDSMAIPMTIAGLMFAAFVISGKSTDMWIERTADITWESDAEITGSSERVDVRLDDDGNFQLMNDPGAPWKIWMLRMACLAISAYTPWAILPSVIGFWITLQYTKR
Target sequence (P06935 1502-1679 limits assumed): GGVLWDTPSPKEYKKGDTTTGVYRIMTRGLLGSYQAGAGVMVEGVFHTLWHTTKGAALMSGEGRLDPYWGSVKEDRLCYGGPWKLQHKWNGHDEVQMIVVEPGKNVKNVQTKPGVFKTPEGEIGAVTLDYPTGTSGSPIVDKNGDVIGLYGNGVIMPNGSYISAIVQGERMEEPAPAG
MMP-13 inhibitor – blocks human MMP13 activity | inhibition, % at 4 µM | MMP-13 fTHP FRET cleavage, Mca fluorescence | AID 570 | 65,000 compounds, 0.07% hits | P45452;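 active = inhibition above the mean of compound-free control plate wells plus 3 SD, cut at about 14% in these data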;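 also: 0% = DMSO wells and 100% = wells with reference MMP-13 inhibitor after basal subtraction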
Cdc25B block – inhibitors of human Cdc25B phosphatase. P30305. recombinant Cdc25B, OMFP fluorescence Ex485/Em525. inhibition, %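 (compounds tested at 10 µM final in the well)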. 65,000 compounds, 0.1% hits. AID 368; in the data active = inhibition above about 50%
Starred values were filed as active, the others as inactive; i = inactive; / = no result shown.

SMILES	MKP-1 inh	Htt clearance	Hsp90 block	WNV NS2B-NS3 inh	MMP-13 inhibitor	Cdc25B block
CCCCCCCCCCCCCCCCCCOC[C@H](COP(=O)([O-])OCC[N+](C)(C)C)OC	/	/	-1.0	/	/	/
Cc1cc(SCC(N)=O)nc(SCC(=O)c2ccccc2)n1	-11.4	5.3	90.6*	0.03	-5.0	9.0
COc1ccc(N2CSC3=C(C#N)C(c4ccc(OC)c(OC)c4)CC(=O)N3C2)c(OC)c1 (stereo not given)	31.2	-10.3	77.3*	0.62	3.5	1.2
O=C(Nc1cccc(C(=O)Nc2ccc(S(=O)(=O)O)c3cc(S(=O)(=O)O)cc(S(=O)(=O)O)c23)c1)Nc1cccc(C(=O)Nc2ccc(S(=O)(=O)O)c3cc(S(=O)(=O)O)cc(S(=O)(=O)O)c23)c1	/	/	-2.3	/	/	/
O=C(Cc1c[nH]c2ccccc12)OCC(=O)c1ccccc1	/	-41.5	/	/	/	/
COC(=O)c1cc2c(C)nn(-c3ccccc3)c2s1	35.4	/	-0.8	0.66	-20.2	3.3
C[n+]1cc2c3c(ccc2c2ccc4cc5c(cc4c21)OCO5)OCO3	/	/	9.3	/	/	/
CCCCCCCCCC(=O)NC(CN1CCOCC1)[C@H](O)c1ccccc1 (stereo not given in full)	/	/	-0.1	/	/	/
CCCC(=O)Nc1ccc(NC(=O)C23CC4CC(CC(C4)C2)C3)cn1	5.3	-44.8	1.4	-4.83*	1.1	-7.3
C=CCNC(=O)CN(c1cccc(Br)c1)S(C)(=O)=O	4.0	/	87.6*	-0.46	2.3	-8.7
C=CC(N)CCC(=O)O (stereo not given)	/	/	1.0	/	/	/
O=c1cc(O)cc(/C=C/c2ccc(O)c(O)c2)o1	/	/	83.1*	/	/	/
COc1ccc(OCC(O)Cn2c(=N)n(CCN3CCCCC3)c3ccccc32)cc1 (stereo not given)	0.4	/	-0.7	1.57	-5.3	-20.2
Cc1sc2nc3c4ccccc4c(NCc4ccco4)nn3c(=O)c2c1C	32.6	51.6	-3.9	-3.26*	-17.1	12.1
Cc1ccc(-c2nnc3n2N=C(c2ccccc2)CS3)cc1	7.5	/	1.2	-2.15	-0.5	-5.1
O=C(Cn1nnc(-c2ccncc2)n1)Nc1ccc2c(c1)CCC2	8.2	16.0	-6.0	0.22	14.8*	-4.3
CCN1CCN(c2nc3c(c(=O)[nH]c(=O)n3C)n2CCCSc2ncccn2)CC1	-12.8	-19.8	-0.8	-3.75*	6.8	1.6
CC(OC(=O)c1cccs1)C(=O)NCc1cccs1 (stereo not given)	29.3	/	92.3*	-0.98	-3.5	3.8
NC/C=C\C(=O)O	/	/	0.4	/	/	/
COc1cccc2c1C(=O)c1c(O)c3c(c(O)c1C2=O)C[C@@](O)(C(=O)CO)C[C@@H]3O[C@H]1C[C@H](N)[C@H](O)[C@H](C)O1	-16.5	/	73.5*	0.4	9.7	-16.6
Cc1nn(C(C)C(=O)N2CCCCC2)c(=O)c2c1sc1ccccc12 (stereo not given)	67.0*	/	0.3	-0.51	-22.8	-8.0
CCOC(=O)CNC(=O)C(CO)NC(=O)OCc1ccccc1 (stereo not given)	-6.6	/	-6.3	-0.95	-0.5	-6.1
COc1cc(NC(C)CCCNC(C)C)c2ncccc2c1OC (stereo not given)	/	/	36.0	/	/	/
CC(C)[C@@H]1NC(=O)[C@H](CCCCN)NC(=O)[C@@H](Cc2c[nH]c3ccccc23)NC(=O)[C@H](Cc2ccc(O)cc2)NC(=O)[C@H](C)N(C)C(=O)[C@H](Cc2ccccc2)NC1=O	/	/	-2.9	/	/	/
CCOC(=O)C1=C(N)n2c(s/c(=C/c3ccco3)c2=O)=C(C(=O)OC)C1c1ccco1 (stereo not given)	20.3	-10.2	-10.1	1.74	14.2*	1.8
SMILES	MKP-1 inh	Htt clearance	Hsp90 block	WNV NS2B-NS3 inh	MMP-13 inhibitor	Cdc25B block
COCCSc1ccccc1C(=O)Nc1nnc(COC)s1	-36.6	/	-3.1	0.02	-5.5	-5.2
COC(=O)c1ccc2c(c1)NC(=O)C(N1CCCC1)S2 (stereo not given)	5.1	-23.0	-6.3	-0.61	-2.2	-12.1
Cn1c(=O)c2c(nc(SCC(=O)NCc3ccc4c(c3)OCO4)n2Cc2ccc(Cl)cc2)n(C)c1=O	/	81.2*	/	/	/	/
CC(C)NCc1c(O)c(Br)cc2oc3c(c12)CCCC3	-26.1	-5.0	-1.6	-3.96*	0.0	2.2
O=C(Cn1nnc(-c2ccccc2F)n1)Nc1ccc2c(c1)OCO2	-21.0	22.5	-4.0	0.12	15.9*	12.0
CCCCN(C(=O)Cn1nnc2ccccc21)C(C(=O)NCCOC)c1cccs1 (stereo not given)	/	74.5*	/	/	/	/
O=C(Nc1ccccc1C(=O)OCc1nnc(-c2ccccc2)o1)c1ccco1	-9.8	/	-3.2	-1.03	0.6	-1.9
FC(F)(F)c1cc(CO[C@H]2CCCN[C@H]2c2ccccc2)cc(C(F)(F)F)c1	/	/	-3.4	/	/	/
c1ccc2[nH]c(CSc3ncnc4c3oc3ccccc34)nc2c1	-24.4	74.8*	-4.1	-1.16	-6.4	11.3
O=C(NCCN1CCOCC1)NC1(C(F)(F)F)Oc2ccc(Cl)cc2O1 (stereo not given)	-2.6	/	65.2*	-0.73	1.3	9.2
O=C(COc1ccc(-c2ccccc2)cc1)N1CCN(C(=O)c2cccnc2)CC1	6.3	18.3	92.1*	-0.61	-7.8	-10.7
OC(CNCCCN1CCCCC1)COc1ccccc1 (stereo not given)	0.1	-5.5	-0.5	-5.96*	1.3	-13.6
CCN(CC)CCC(=O)Nc1cc(OC)cc2cccnc12	/	/	6.1	/	/	/
O=C(Nc1ccc(S(=O)(=O)Nc2cnc3ccccc3n2)cc1)c1ccc(Br)o1	10.3	15.3	-6.3	0.68	-22.6	-15.7
O=C(c1cc(-c2ccncc2)nc2ccc(Br)cc12)N1CCN(c2ccccn2)CC1	20.6	/	136.7*	-0.33	1.3	-12.6
COc1cc(NCCCCN)c2ncccc2c1	/	/	26.5	/	/	/
O=C(CSc1nc2ccccc2c(=O)[nH]1)Nc1ccc(S(=O)(=O)N2CCCC2)cc1	53.2*	-37.0	-2.5	1.18	3.2	0.0
COc1cccc(Oc2coc3c(CN4CCOCC4)c(O)ccc3c2=O)c1	22.8	28.0	0.8	1.16	-114.1	5.5
Cc1ccc(-c2nnc(SCC(=O)Nc3ccc(S(=O)(=O)N4CCCCCC4)cc3)o2)cc1	-15.1	-18.9	0.7	-0.88	3.8	-6.9
CCCn1c2c(c(O)c(C(=O)NCCCN(CC)CC)c1=O)CCCC2	/	74.2*	/	/	/	/
CN(C)CCCOC(=O)c1ccccc1Cl	/	73.0*	/	/	/	/
CCCCN(C(=O)Cn1nnc2ccccc21)C(C(=O)NCCOC)c1ccccc1 (stereo not given)	/	-8.4	/	/	/	/
N[C@H](CCC(=O)NCS(=O)(=O)O)C(=O)O	/	/	1.2	/	/	/
O=C(/C=C/c1ccc(Br)o1)OCc1ccccc1	/	-8.4	/	/	/	/
CC(N)C1CCC(C(=O)Nc2ccncc2)CC1 (stereo not given)	/	/	1.8	/	/	/
COC(=O)CCC(=O)Oc1ccc(OC(=O)CCC(=O)OC)cc1	56.2*	/	/	1.39	/	59.4*
